The values below come from PubChem BioAssay (NCI).

Molecules are shown by their SMILES. The panel holds about 83,000 compounds, 20% with a hit somewhere; the sample as a whole holds those more often.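 96-well plates, one dose, 48 hours. Percent growth reported; active if below 10.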 Values without a mark were called inactive. Active and inactive are the calls of the source.

Test systems include NCI-H23 lung; NCI-H226 lung; NCI-H322M lung; HOP-62 NSCLC; NCI-H460 lung; HOP-92 NSCLC; NCI-H522 lung; A549/ATCC NSCLC; 786-0 renal; COLO 205 colon; DU-145 prostate; K-562 leukemia; MALME-3M melanoma; MDA-MB-231 breast; SF-268 CNS; SF-295 CNS; SF-539 CNS; UACC-257 melanoma; M14 melanoma.
Holding throughout (assay): NCI-60 one-dose screen, 48 h (100 = growth as untreated, 0 = no growth, -100 = all killed)
Holding throughout (conditions): 10 µM unless noted

In the case of `CC1(c2ccccc2)NC(=O)N(CC(=O)Nc2cccc(I)c2)C1=O` (configuration not stated), the growth with NCI-H23 lung was 95.3%; in the assay with NCI-H226 lung, 72.2%; in the assay on NCI-H322M lung, 83.8%; with HOP-62 NSCLC, 76.7%; in the assay on NCI-H460 lung it was 93.3%; in the assay with HOP-92 NSCLC, 60.1%. Also, the growth was 67.5% in the assay on NCI-H522 lung; 87.6% in the assay on A549/ATCC NSCLC; 95.3% in the assay with 786-0 renal; 106% with COLO 205 colon; 106% with DU-145 prostate; 91.7% with K-562 leukemia. In addition, the growth was 75.3% in the assay with MALME-3M melanoma; 75% in the assay with MDA-MB-231 breast; 89.7% with SF-268 CNS; 94% in the assay on SF-295 CNS; 89.9% in the assay on SF-539 CNS; 84.9% with UACC-257 melanoma. In addition, in the assay on M14 melanoma, the growth is 102%.
Take `O=C1NC(=S)NC(=O)C1=Cc1cn(Cc2ccccn2)c2ccccc12`: the growth was 77.9% with NCI-H23 lung; 86.7% in the assay with NCI-H226 lung; 95.5% in the assay with NCI-H322M lung; 53.6% with HOP-62 NSCLC; 10.7% with NCI-H460 lung; 66.9% with HOP-92 NSCLC. Also, the growth is 76.6% in the assay on NCI-H522 lung; 66.2% with A549/ATCC NSCLC; 43.9% with 786-0 renal; 58.4% in the assay with COLO 205 colon; 76.8% with DU-145 prostate; 26.4% in the assay on K-562 leukemia. The growth is 85.1% in the assay with MALME-3M melanoma; 53.3% with MDA-MB-231 breast; 59.6% in the assay with SF-268 CNS; 73.6% in the assay with SF-295 CNS; 60.7% with SF-539 CNS; 87.8% in the assay with UACC-257 melanoma. Further, the growth in the assay with M14 melanoma is -61.2% (active).
For the compound `CCCCCCCCCCCCC1CCC/C=C\CCC(=O)O1` (configuration not stated), the growth in the assay on NCI-H23 lung is 88.6%; with NCI-H226 lung, 100%; in the assay with NCI-H322M lung, 117%; in the assay on HOP-62 NSCLC, 111%; with NCI-H460 lung, 104%; in the assay with HOP-92 NSCLC it was 111%. Further, the growth is 91.8% in the assay with NCI-H522 lung; 55% with A549/ATCC NSCLC; 95.4% with 786-0 renal; 101% in the assay on COLO 205 colon; 115% in the assay on DU-145 prostate; 101% with K-562 leukemia. For the same compound, the growth with MALME-3M melanoma is 108%; in the assay on MDA-MB-231 breast it was 99.3%; with SF-268 CNS, 101%; with SF-295 CNS it was 103%; with SF-539 CNS it was 104%; in the assay with UACC-257 melanoma it was 119%. In the assay with M14 melanoma, the growth was 95.2%.
On to `CC(=O)Nc1ccc(S(=O)(=O)NC2CCCCC2)cc1`, for which the growth with NCI-H23 lung was 99.9%; with NCI-H226 lung it was 86.6%; with NCI-H322M lung, 96.5%; in the assay on HOP-62 NSCLC, 96.3%; in the assay on NCI-H460 lung, 102%; in the assay with HOP-92 NSCLC it was 89.3%. Also, the growth with NCI-H522 lung was 92%; in the assay with A549/ATCC NSCLC, 93.3%; with 786-0 renal, 99.8%; with COLO 205 colon it was 103%; in the assay with DU-145 prostate it was 113%; with K-562 leukemia it was 100%. Moreover, the growth is 98.1% with MALME-3M melanoma; 97.3% with MDA-MB-231 breast; 104% in the assay with SF-268 CNS; 96.4% in the assay on SF-295 CNS; 103% with SF-539 CNS; 95.8% in the assay on UACC-257 melanoma. Besides, the growth in the assay on M14 melanoma was 101%.
Consider `CCN1C(=O)N(CC)C2NC(SC)=NC21` (configuration not stated), for which the growth with NCI-H23 lung is 98%; in the assay on NCI-H226 lung, 94.3%; in the assay with NCI-H322M lung, 92.3%; in the assay with HOP-62 NSCLC it was 91.8%; in the assay with NCI-H460 lung it was 103%; in the assay on HOP-92 NSCLC it was 108%. The growth in the assay with NCI-H522 lung is 102%; in the assay with A549/ATCC NSCLC, 103%; with 786-0 renal it was 102%; with COLO 205 colon, 103%; in the assay on DU-145 prostate, 111%; in the assay with K-562 leukemia, 104%. For the same compound, the growth in the assay on MALME-3M melanoma was 95%; in the assay on MDA-MB-231 breast, 103%; in the assay with SF-268 CNS, 95.3%; in the assay with SF-295 CNS it was 101%; with SF-539 CNS, 98.7%; with UACC-257 melanoma, 97.8%. The growth in the assay with M14 melanoma was 100%.
Consider `O=C(N/N=C/c1ccc(F)cc1)c1ccccc1Nc1cccc(C(F)(F)F)c1`, for which the growth is 104% in the assay on NCI-H23 lung; 95.8% in the assay on NCI-H226 lung; 111% in the assay on NCI-H322M lung; 109% in the assay on HOP-62 NSCLC; 101% with NCI-H460 lung; 76.4% with HOP-92 NSCLC. For the same compound, the growth with NCI-H522 lung is 92.8%; in the assay with A549/ATCC NSCLC, 53.3%; with 786-0 renal, 95.5%; with COLO 205 colon it was 120%; in the assay with DU-145 prostate it was 96.8%; with K-562 leukemia it was 83.9%. In addition, the growth with MALME-3M melanoma is 111%; with MDA-MB-231 breast, 117%; in the assay on SF-268 CNS, 82.6%; in the assay with SF-295 CNS, 121%; in the assay with SF-539 CNS, 109%; with UACC-257 melanoma, 105%. The growth in the assay on M14 melanoma was 95%.
Regarding `Clc1cc(Cl)cc(N2N=C(c3cccc(Nc4ccncc4)c3)CC2c2ccc(Br)cc2)c1` (configuration not stated), the growth in the assay with NCI-H23 lung was 64.4%; in the assay on NCI-H226 lung, 85.7%; in the assay with NCI-H322M lung, 73.1%; in the assay on HOP-62 NSCLC, 33.7%; with NCI-H460 lung, -81.8% (active); in the assay on HOP-92 NSCLC it was 65.8%. In addition, the growth in the assay with NCI-H522 lung is 69.7%; with A549/ATCC NSCLC, 19.1%; in the assay on 786-0 renal it was 105%; in the assay with COLO 205 colon, -40.5% (active); with DU-145 prostate, 35.2%; with K-562 leukemia, 1.66% (active). For the same compound, the growth in the assay on MALME-3M melanoma was 23.7%; in the assay with MDA-MB-231 breast it was 57.1%; in the assay on SF-268 CNS, 77.1%; in the assay with SF-295 CNS, 36.9%; in the assay on SF-539 CNS, 76.6%; in the assay on UACC-257 melanoma, 79.4%. In the assay with M14 melanoma, the growth is 108%.
Take `COc1ccc(-c2nc(SC(C)C)nc(NNC(N)=O)c2C#N)cc1`: the growth with NCI-H23 lung was 97.8%; in the assay with NCI-H226 lung, 95.4%; in the assay on NCI-H322M lung, 94.2%; in the assay with HOP-62 NSCLC, 83.7%; in the assay on NCI-H460 lung, 94.5%; with HOP-92 NSCLC, 78%. Also, the growth in the assay with NCI-H522 lung was 63.4%; in the assay on A549/ATCC NSCLC, 88.6%; in the assay on 786-0 renal it was 95.5%; with COLO 205 colon, 117%; with DU-145 prostate, 94.2%; in the assay on K-562 leukemia, 25.7%. Further, the growth in the assay on MALME-3M melanoma is 81.2%; in the assay on MDA-MB-231 breast it was 78.8%; in the assay with SF-268 CNS, 84.9%; in the assay on SF-295 CNS, 88.7%; in the assay on SF-539 CNS it was 85.1%; with UACC-257 melanoma, 99.8%. In the assay on M14 melanoma, the growth is 99.6%.
